# Sa ugtP lethal = growth inhibition of ugtP-null S. aureus, primary screen, RN4220 ugtP deletion, OD600 | actives 0.54% (n = 330,000) | AID 1259309, 2017 | 16 h | growth inhibition, % (concentration not given with the values); in the data active = growth inhibition above about 68%;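 also: plate controls were untreated wells for no effect and antibiotic for full effect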
# Vc quorum ag = inducers of Vibrio cholerae quorum light production without autoinducers, primary screen, BH1578 luxS cqsA deficient, single point | activation, % at 18.7 µM | actives 0.16% (n = 350,000) | AID 588436, 2011 | V. cholerae BH1578 lux reporter, luminescence, 6 h; in the data active = activation mostly above about 9.7%, no sharp cut-off
# Sa RN4220 lethal = growth inhibition of S. aureus RN4220, primary screen, OD600 | 16 h | inhibition, % (test concentration not listed) | actives 0.33% (n = 330,000); in the data active = inhibition above about 85%;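 also: plate controls were untreated cells for no effect and reference antibiotic for full effect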
# TcdB inh = TcdB glycohydrolase inhibitors, primary screen, biochemical, single point, plate reader; Toxin B (Clostridioides difficile), P18177; TcdB glycohydrolase enzymatic assay; inhibition, % at 9.99 µM; actives 0.24% (n = 350,000); AID 652162, 2013; in the data active = inhibition above about 10%
# Target sequence (P18177 whole entry, looked up): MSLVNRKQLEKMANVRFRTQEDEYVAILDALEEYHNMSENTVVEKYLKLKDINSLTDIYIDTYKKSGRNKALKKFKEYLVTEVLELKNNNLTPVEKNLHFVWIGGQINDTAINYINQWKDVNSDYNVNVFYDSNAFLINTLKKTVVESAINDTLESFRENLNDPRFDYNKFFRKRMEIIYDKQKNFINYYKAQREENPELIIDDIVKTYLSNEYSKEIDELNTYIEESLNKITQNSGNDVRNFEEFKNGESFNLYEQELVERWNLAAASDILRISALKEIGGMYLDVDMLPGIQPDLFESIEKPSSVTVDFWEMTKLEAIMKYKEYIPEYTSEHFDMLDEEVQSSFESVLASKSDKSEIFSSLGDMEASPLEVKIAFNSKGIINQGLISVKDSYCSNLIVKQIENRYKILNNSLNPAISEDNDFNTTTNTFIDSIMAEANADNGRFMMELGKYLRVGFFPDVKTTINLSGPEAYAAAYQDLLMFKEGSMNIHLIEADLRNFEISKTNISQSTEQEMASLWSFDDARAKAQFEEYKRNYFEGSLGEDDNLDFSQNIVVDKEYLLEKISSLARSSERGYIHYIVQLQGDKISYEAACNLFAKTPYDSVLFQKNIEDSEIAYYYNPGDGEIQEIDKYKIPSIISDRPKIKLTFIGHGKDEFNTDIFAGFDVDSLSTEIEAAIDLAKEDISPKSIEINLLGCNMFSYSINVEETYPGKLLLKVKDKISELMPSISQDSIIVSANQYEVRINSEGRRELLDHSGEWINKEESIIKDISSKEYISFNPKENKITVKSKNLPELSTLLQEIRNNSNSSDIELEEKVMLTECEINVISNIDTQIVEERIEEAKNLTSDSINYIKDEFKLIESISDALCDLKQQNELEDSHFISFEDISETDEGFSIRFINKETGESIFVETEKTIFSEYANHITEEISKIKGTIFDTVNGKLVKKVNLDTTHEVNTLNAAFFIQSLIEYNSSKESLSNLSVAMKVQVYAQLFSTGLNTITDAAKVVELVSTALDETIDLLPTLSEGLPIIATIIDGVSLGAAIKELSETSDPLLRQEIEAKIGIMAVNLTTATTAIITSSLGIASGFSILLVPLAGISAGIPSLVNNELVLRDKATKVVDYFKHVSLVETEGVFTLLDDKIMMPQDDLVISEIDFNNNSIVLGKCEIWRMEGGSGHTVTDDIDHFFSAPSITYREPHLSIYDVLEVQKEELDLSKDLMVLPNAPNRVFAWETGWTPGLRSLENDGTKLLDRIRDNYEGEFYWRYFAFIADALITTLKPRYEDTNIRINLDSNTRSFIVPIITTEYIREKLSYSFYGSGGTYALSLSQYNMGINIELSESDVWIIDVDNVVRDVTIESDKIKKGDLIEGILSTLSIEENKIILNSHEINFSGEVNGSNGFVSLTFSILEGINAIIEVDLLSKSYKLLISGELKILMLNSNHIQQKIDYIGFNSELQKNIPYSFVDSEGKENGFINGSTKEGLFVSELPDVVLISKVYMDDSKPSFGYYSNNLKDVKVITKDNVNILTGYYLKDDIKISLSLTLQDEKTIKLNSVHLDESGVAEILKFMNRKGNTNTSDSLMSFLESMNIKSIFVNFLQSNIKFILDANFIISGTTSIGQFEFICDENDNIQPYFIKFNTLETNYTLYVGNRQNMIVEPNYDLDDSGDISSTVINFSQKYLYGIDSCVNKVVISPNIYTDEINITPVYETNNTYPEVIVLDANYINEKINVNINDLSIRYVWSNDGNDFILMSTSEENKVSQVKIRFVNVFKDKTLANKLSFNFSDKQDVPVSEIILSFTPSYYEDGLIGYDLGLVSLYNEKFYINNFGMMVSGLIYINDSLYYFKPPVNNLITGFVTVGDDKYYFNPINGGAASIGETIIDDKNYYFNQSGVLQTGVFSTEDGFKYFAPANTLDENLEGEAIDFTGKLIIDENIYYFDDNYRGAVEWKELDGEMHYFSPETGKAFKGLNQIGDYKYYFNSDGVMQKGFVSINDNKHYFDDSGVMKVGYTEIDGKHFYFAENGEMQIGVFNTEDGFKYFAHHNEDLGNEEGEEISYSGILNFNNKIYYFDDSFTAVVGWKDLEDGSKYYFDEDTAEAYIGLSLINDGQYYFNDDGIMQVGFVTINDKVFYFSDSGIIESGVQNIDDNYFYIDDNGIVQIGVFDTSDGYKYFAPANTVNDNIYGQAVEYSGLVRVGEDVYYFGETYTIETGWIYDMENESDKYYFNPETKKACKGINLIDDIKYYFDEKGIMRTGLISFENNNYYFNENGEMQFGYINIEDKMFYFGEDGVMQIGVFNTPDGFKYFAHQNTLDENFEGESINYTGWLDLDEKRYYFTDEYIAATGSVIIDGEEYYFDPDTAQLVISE
# * marks the source's active call; other numbers are inactive results; i = inactive; . = no result shown; + = active, no number. Hits are enriched below; roughly 0.67% of the tested compounds scored in any of these assays.
SMILES,Sa ugtP lethal,Vc quorum ag,Sa RN4220 lethal,TcdB inh
CC(C)(C)OC(=O)NCCCCCO,2,i,2,2
Oc1cccc2ccc(/C=C/c3ccccc3Br)nc12,92*,0,90*,1
COc1ccc(OCC(=O)NN=Cc2ccsc2)cc1,0,.,5,.
N#Cc1nc(-c2ccc(OCc3ccccc3)cc2)oc1NCc1cccnc1,2,i,-12,.
Cc1ccc(Oc2ccc(NC(=O)CSc3n[nH]c(N)n3)cc2)cc1,91*,-3,1,.
CCCCN(CCCC)C(=S)N/N=C/c1c(C)[nH]n(-c2ccccc2)c1=O,.,i,.,.
CCOC(=O)c1[nH]nc(-c2cc(CC)c(O)cc2O)c1-c1cscn1,-1,0,6,15*
Cc1ccc(C)c2nc(Cl)c(C3NC(=O)c4ccccc4N3)cc12 (stereo not given),5,i,1,10*
CCCCCCNC(=O)c1c(O)c2cccc3c2n(c1=O)CCC3,7,17*,-1,.
CC(O)Cc1cn(C(CCCCN)C(=O)N2CCNCC2)nn1 (stereo not given),3,.,5,.
O=C(Nc1ccncc1)Nc1cccc(C(F)(F)F)c1,-27,-1,-16,-1
Cc1ccc(C(=O)Nc2ccc(O)cc2C(=O)O)cc1C,1,4,1,20*
O=C1Nc2ccccc2Nc2ccc([N+](=O)[O-])cc21,10,-1,-3,0
CC1=Nc2ccccc2/C1=C\c1nc(-c2ccccc2)oc1O,67,-4,1,.
O=C(Oc1ccccc1)c1cc2ccccc2o1,101*,-1,2,.
Nc1c(C(=O)Nc2nc3ccccc3s2)sc2nc(-c3cccs3)ccc12,99*,-6,80,.
Cc1cccc(C)c1OC(=O)C(c1ccccc1)c1ccccc1,96*,i,0,1
O=C(NC1CCCCC1)C(=O)c1c(-c2ccccc2)[nH]c2ccccc12,2,+,-1,-1
Cc1cc(C(C)(C)C)cc(C)c1Cn1c2[n+](c3ccc(C(F)(F)F)cc31)CCCCC2,100*,i,101*,0
NCCCCCc1cn(C(CO)C(=O)NCCCCCCCCCCC(=O)N2CCNCC2)nn1 (stereo not given),0,.,4,.
CC(=O)C(Sc1nccc(-c2cccs2)n1)C(C)=O,15,i,3,15*
CC1=NN(/C(=N/c2nnc(C)s2)Nc2ccccc2)[C@H](c2cccc3ccccc23)S1,31,.,-7,.
O=C(NC(=S)Nc1ccc(Oc2ccc(Cl)cc2)cc1)c1ccccc1,86*,5,-15,.
C[n+]1c2n(c3ccccc31)N=C(c1ccccc1)CS2,-2,0,1,-2
CN(C)c1cc(NN=Cc2ccccc2C(F)(F)F)nc(N(C)C)n1,82,.,30,.
SMILES,Sa ugtP lethal,Vc quorum ag,Sa RN4220 lethal,TcdB inh
O=C(COC(=O)/C=C/c1ccccc1)NC1CCCCC1,1,i,2,2
C=CCON=C(C)c1c(O)c(C)c(-c2ccccc2)n(-c2ccccc2)c1=O,4,.,7,.
O=[N+]([O-])c1cc(Br)c(O)c(C=NNc2nc3ccccc3s2)c1,84*,.,67,.
ON=Cc1cc(Br)ccc1OCc1cccc(F)c1,82*,.,2,.
OCC1CCCN(C(=S)Nc2ccc(Nc3ccccc3)cc2)C1 (stereo not given),-3,i,4,11*
C=CC[n+]1ccc(/C=C2\C=Cc3cc(C)ccc3N2CC)c2ccccc21,93*,i,92*,.
O=C(Nc1ccc(OC(F)F)cc1)Nc1cccc(C(F)(F)F)c1,90*,i,82,.
CN(Cc1ccccc1F)C(=O)c1ccc(Oc2ccccc2)cc1,91*,0,78,1
C#CCOCCOCCOCCNc1nc(N2CCN(C(=O)CCCCCCCCCCNC(=O)C(CO)n3cc(CCCSC)nn3)CC2)nc(N2CCN(C(=O)CCCCCCCCCCNC(=O)C(CO)n3cc(CCCSC)nn3)CC2)n1 (stereo not given),3,.,6,.
O=C(NC(=S)Nc1ccccc1N1CCOCC1)c1ccc(Br)cc1,94*,.,-8,1
COCc1c(Br)c(C)nc(OCC(=O)N/N=C/c2ccc(C)o2)c1C#N,.,1,.,11*
O=c1[nH]c(=O)n([C@H]2C[C@H](O)[C@@H](CO)O2)cc1I,.,0,.,1
COc1ccccc1C(=O)NN=C(C)c1ccc(NC(=O)Cc2ccccc2)cc1,-2,.,3,.
Oc1ccccc1Cl,6,0,1,1
COc1cccc(CC(=O)OCC(=O)Nc2c(C)nn(-c3ccccc3)c2C)c1,3,-1,5,11*
CNC(=O)C[C@H]1CC[C@@H]2[C@@H](COc3ccc(NC(=O)c4cccc(OC)c4)cc3C(=O)N2C)O1,.,.,.,12*
CCS(=O)(=O)c1ccc2oc(Nc3ccc(C(C)(C)C)cc3)nc2c1,1,3,-5,12*
Cc1ccc(Oc2c(CO)c(-c3ccccc3)nn2C)cc1,2,1,7,12*
COc1ccc(C2C=CCN(C(=O)NC(C)C)CC(=O)N2Cc2ccc(F)cc2)cc1 (stereo not given),-3,.,-1,.
NC1=NC[C@H](Cc2ccccc2)N1CCCCC1CCCCC1,11,i,6,3
CCOC(=O)N1CCN(c2ccnc3cc(Cl)ccc23)CC1,6,0,2,-1
COc1ccc(/C=C/C(=O)Oc2cccc(C=NNC(=O)c3cccc(F)c3)c2)cc1,10,.,1,.
CN1C(=O)C2C(C=Cc3ccccc3)N3C(=O)CN(Cc4ccccc4)C(=O)[C@@]3(C)C2C1=O (stereo not given in full),0,.,4,.
NC(=O)c1sc2nnc(-c3ccccc3)c(-c3ccccc3)c2c1N,84*,i,2,1
CC=C(C)C(=O)Nc1cccc(C2=NOC3(C2)CC(C(N)=O)N(C(=O)c2ccccc2)C3)c1 (stereo not given),0,.,4,.
SMILES,Sa ugtP lethal,Vc quorum ag,Sa RN4220 lethal,TcdB inh
CC(C)=CCC12Oc3cc(O)ccc3C1(O)Oc1cc(O)c([C@H]3C=C(C)CC(c4ccc(O)cc4O)[C@H]3C(=O)c3ccc(O)cc3O)c(O)c1C2=O (stereo not given in full),100*,.,96*,.
Cc1cc(=O)n2nc(N3CCCC(C(=O)N4CCc5ccccc54)C3)sc2n1 (stereo not given),-3,17*,-15,.
O=C(Oc1c(Cl)cc(Cl)c2cccnc12)c1ccco1,98*,i,99*,.
Cc1cc(C)nc(SCC(=O)c2ccc(O)c(O)c2)n1,0,0,8,11*
Cc1cc(C)c2c(N)c(C(=O)c3ccccc3)oc2n1,-8,i,3,.
O=S(=O)(NC1CCCC1)c1ccc(S(=O)(=O)NC2CCCC2)cc1,1,-2,9,.
COc1c(N2CCN(C(=S)Nc3ccc(F)cc3)C(C)C2)c(F)cc2c(=O)c(C(=O)O)cn(C3CC3)c12 (stereo not given),99*,-1,100*,.
O=C(NN=Cc1ccc(OCC(=O)N2CCCCC2)cc1)c1ccccc1,5,.,0,.
CN(N=Cc1ccc(Cl)cc1)c1ncc(Cl)cc1C(F)(F)F,98*,.,-11,.
